# Results from PubChem BioAssay AID1942 (Johns Hopkins Ion Channel Center, 2009).
# Out of some 2,400 compounds screened, about 580 (24%) were called active. Only a sample is shown. Values without a mark were called inactive.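 Rule for the calls: active = activity change at or above the mean plus 3 SD of buffer wells without dofetilide, per plate; inactive = the rest.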
# Molecular target: Potassium voltage-gated channel subfamily KQT member 2 (Rattus norvegicus) (UniProt O88943)
# Assay: KCNQ2 potentiation in CHO cells – cell-based, FluxOR thallium flux, counter-screen for hERG block protector project, confirmation (AID 1942);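 note: normalized value minus buffer-control mean plus three SD of buffer wells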
# Settings: FluxOR thallium flux fluorescence, at 10 µM, hits give high values
# Potassium voltage-gated channel subfamily KQT member 2 (Rattus norvegicus), sequence (O88943 whole entry, looked up): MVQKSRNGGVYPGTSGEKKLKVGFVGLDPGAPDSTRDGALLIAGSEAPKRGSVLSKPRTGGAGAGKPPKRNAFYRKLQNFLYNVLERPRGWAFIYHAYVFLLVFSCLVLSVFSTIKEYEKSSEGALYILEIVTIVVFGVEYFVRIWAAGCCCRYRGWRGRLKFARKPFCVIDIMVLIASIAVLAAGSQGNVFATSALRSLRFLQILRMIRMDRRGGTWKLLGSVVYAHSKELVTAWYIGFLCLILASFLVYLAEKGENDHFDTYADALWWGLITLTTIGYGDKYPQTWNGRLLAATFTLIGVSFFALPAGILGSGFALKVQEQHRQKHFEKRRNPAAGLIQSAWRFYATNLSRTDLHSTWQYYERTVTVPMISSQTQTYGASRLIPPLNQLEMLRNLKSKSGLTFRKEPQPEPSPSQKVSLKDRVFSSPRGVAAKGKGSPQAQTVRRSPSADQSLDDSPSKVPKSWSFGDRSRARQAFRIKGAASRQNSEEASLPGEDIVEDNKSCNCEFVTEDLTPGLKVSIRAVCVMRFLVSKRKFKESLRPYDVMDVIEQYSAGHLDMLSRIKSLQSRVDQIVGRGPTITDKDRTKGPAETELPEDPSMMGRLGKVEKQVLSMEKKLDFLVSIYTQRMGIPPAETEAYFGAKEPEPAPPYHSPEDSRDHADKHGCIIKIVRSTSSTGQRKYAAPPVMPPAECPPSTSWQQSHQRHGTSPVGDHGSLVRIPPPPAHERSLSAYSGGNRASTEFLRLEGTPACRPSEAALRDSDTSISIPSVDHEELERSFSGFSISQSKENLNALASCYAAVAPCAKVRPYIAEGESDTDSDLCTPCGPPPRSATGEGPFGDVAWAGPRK
row,Structure (SMILES),"activity change, less the hit threshold"
1,O=C1C2C3C=CC(C4CC34)C2C(=O)N1/N=C/c1ccc(-c2ccc(F)cc2[N+](=O)[O-])o1 (stereo not drawn),-20.9%
2,Cc1cc2[nH]c(=O)c(=O)[nH]c2cc1S(=O)(=O)N1CCN(c2cccc(C)c2C)CC1,-10.5%
3,CCC1CCCCN1C(=S)NC(=O)c1cccc([N+](=O)[O-])c1 (stereo not drawn),24% (active)
4,CC1CCCCC1NC(=S)NC(=O)c1cccs1 (stereo not drawn),27.8% (active)
5,N=C1S/C(=C\c2ccco2)C(=O)N1c1nccs1,-12%
6,CC1Oc2ccccc2N(CC(=O)N2CCCCCC2)C1=O (stereo not drawn),-17.7%
7,CCn1c(=S)[nH]c2sc3c(c2c1=O)CCCCC3,97.9% (active)
8,COc1ccc(/C=N/NC(=O)C(=O)N2CCCC2)cc1,-5%
9,CCOC(=O)C1=C(c2ccccc2)NC(=O)NC1c1ccc(OC)c(OC)c1 (stereo not drawn),-25.1%
10,COc1cc(OC)cc(C(=O)NC(=S)N2CCCCCC2)c1,-13.9%
11,CCc1ccc(NC(=O)C(=O)NNC(=O)c2ccc(OC)cc2)cc1,100% (active)
12,Cc1cc(C(=O)NCc2ccc(S(N)(=O)=O)cc2)ccc1[N+](=O)[O-],-13.6%
13,CC(C)Oc1cccc(C(=O)N2CCCC2)c1,-14%
14,COCCn1c(SCC(=O)Nc2cc(C)cc(C)c2)nc2ccccc2c1=O,-17.4%
15,Cc1[nH]n2c(=O)cc(C(C)(C)C)nc2c1-c1ccccc1,14.6% (active)
16,O=C(c1ccc2c(c1)N(Cc1ccccc1F)C(=O)c1ccccc1S2(=O)=O)N1CCCC1,-23.2%
17,O=C(NC(=S)N1CCN(Cc2ccc3c(c2)OCO3)CC1)c1ccc(Cl)cc1,36.3% (active)
18,O=C(NC1CCCCC1)c1ccc(COCC(F)(F)F)o1,-5%
19,CCC(=O)Nc1cc(-c2nnc(OC)c3ccccc23)ccc1N1CCOCC1,-7.7%
20,COCCNC(=O)C1CC(=O)N(c2ccc(OC)cc2)C1c1ccc(OC)cc1 (stereo not drawn),-16.8%
21,O=C(O)c1ccc(Cl)cc1Nc1nc2cc(Cl)ccc2o1,-1.7%

row,Structure (SMILES),"activity change, less the hit threshold"
1,O=C(Nc1ncc(Br)s1)C(Cc1ccccc1)n1cccc1 (stereo not drawn),-5.9%
2,COc1ccccc1CNC(=O)CCCC(=O)n1ncc2cc(C)ccc21,-14.9%
3,COc1ccc(-c2nc3ccc(C(=O)NCC(OC)OC)cc3nc2-c2ccc(OC)c(OC)c2)cc1OC,-22.7%
4,Cc1noc(C)c1COc1cccc(C(=O)NCc2cccc(Cl)c2)c1,-21.4%
5,CC(O)C(NS(=O)(=O)c1ccc(Cl)cc1)C(=O)OCc1cc([N+](=O)[O-])cc2c1OCOC2 (stereo not drawn),-18.1%
6,Nn1c(SCC(=O)Nc2ccc(OC(F)F)cc2)nnc1-c1ccco1,-14.7%
7,COc1ccc(-c2csc(NC(=S)NC(=O)c3cccs3)n2)cc1Br,-20.8%
8,Oc1c(N=NC(=S)Nc2ccccc2F)c2ccccc2n1Cc1ccccc1,-9.8%
9,COc1ccc(NC(=O)COC(=O)c2c(C)noc2C)c(OC)c1,-8.1%
10,Cc1ccc(C(=O)NC(=S)N(C)C2CCCCC2)cc1,5.4% (active)
11,Cc1sc2ncnc(SCC(=O)NC(=O)c3cccn3C)c2c1C,-2.4%
12,Cc1ccc(C(C)NC(=O)c2ccc3c(c2)OCO3)cc1C (stereo not drawn),27.1% (active)
13,CCOC(=O)C1=C(N)Oc2cc(O)ccc2C1c1cccnc1 (stereo not drawn),-24.7%
14,O=C(c1cccs1)N1CCN=C1SCc1ccccc1,-22.6%
15,COc1ccc(N2CCN(S(=O)(=O)c3ccc(Br)s3)CC2)cc1,-14.9%
16,N#C/C(=N\Nc1ccccc1F)c1nc(-c2ccccc2)cs1,-27.5%
17,CC1=[N+]([O-])C(C)(C)C(c2ccc(Br)cc2)=[N+]1[O-],7.3% (active)
18,N=C1S/C(=C\c2ccc(-c3cccc(Cl)c3)o2)C(=O)N1c1nccs1,-9.5%
19,CCOC(=O)c1sc2nc(C)nc(SCC(=O)N(C)C3CCS(=O)(=O)C3)c2c1C (stereo not drawn),-0.6%
20,O=C1CC(C(=O)N2CCOCC2)C2(CCCCC2)O1 (stereo not drawn),-22.9%
21,O=C(NC(=S)Nc1ccc(N2CCCCC2)cc1)c1ccco1,45.9% (active)

row,Structure (SMILES),"activity change, less the hit threshold"
1,COc1ccc(C(=O)Nc2ccc(-n3nncc3C(C)(C)C)cc2)cc1,17.5% (active)
2,Cc1cc(C)cc(-n2nnc(C(=O)NCc3ccc4c(c3)OCO4)c2N)c1,-15.8%
3,O=C(NC(=S)NCc1ccccc1)c1ccc(Br)o1,70.4% (active)
4,Cc1cc(C(=O)NCCN2C(=O)S/C(=C\c3cccs3)C2=O)ccc1[N+](=O)[O-],-16.8%
5,CC(C)CSC1=NSC2=NC(=O)/C(=C\c3ccccc3)C(=N)N12,1.1% (active)
6,COC(=O)c1c(NC(=O)C(C)(C)C)csc1C,-9.2%
7,Cc1cc([N+](=O)[O-])nn1CC(=O)Nc1ccc(Cl)cn1,-1.2%
8,CC(C)Oc1c(Cl)cc(CNC(C)(C)CO)cc1Cl,-18.3%
9,CN(C)Cc1c(C(=O)N/N=C/c2ccccc2OCc2c(F)cccc2Cl)nnn1-c1nonc1N,-28.3%
10,Cc1ccc2c(c1)N(CCC(=O)NCc1cccnc1)C(=O)CO2,-10.8%
11,COc1ccccc1-n1c(CCC(=O)O)ccc1-c1ccccc1,-13.3%
12,Cc1ccc(NC(=S)NC(=O)c2ccc(Br)o2)c(C)c1,8.1% (active)
13,O=C(NCC1CCCCC1)c1cccnc1Cl,-17.7%
14,CCc1ccc(/C=C/C(=O)c2cc(Br)ccc(=O)c2O)cc1,-8.6%
15,CS(=O)(=O)N(CCc1ccccc1)CC(=O)N1CCN(c2ccc(F)cc2)CC1,-26.1%
16,CC(C)CC(=O)Nc1ccc2c3c(cccc13)CC2,44.7% (active)
17,COC(=O)c1ccnc(/C=N/O)c1,-13%
18,O=C(N/N=C/c1cccs1)C(=O)Nc1cccc(Cl)c1,-12.5%
19,COc1ccc(C(=O)NNC(=O)C(=O)Nc2ccc(C)c(Cl)c2)cc1,-0.2%
20,Cc1ccc(-c2nc3ccc(Cl)cc3c(=O)n2O)cc1,104% (active)
21,Oc1c(N=NC(=S)Nc2ccccc2F)c2ccccc2n1Cc1ccc(Cl)cc1,-13.5%
